# Results: PubChem BioAssay AID1578 (Sanford-Burnham Center for Chemical Genomics, 2009)
# In all, about 290,000 compounds went through this assay and about 3,000 (1%) were called active. For the sample, actives were picked, then their nearest neighbours and some compounds at random. A number with no mark means an inactive call. Rule as the data show it: active = inhibition mostly above about 36% (no sharp cut-off); inactive = mostly below about 34%.
# Experiment: NOD1 signaling inhibitors, primary screen, cell-based, luminescence, uHTS (AID 1578);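 also: HEK-293T reporter cells stimulated with the NOD1 agonist gamma-tri-DAP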
# Conditions: NOD1-driven NF-kB luciferase reporter cells, at 4 µM, stronger effect = higher value
row,Compound,inhibition
1,CCc1cc2c(=O)[nH]c(Cc3ccccc3)nc2s1,0.4%
2,CN(Cc1ccc(Cl)s1)C(=O)CCl,99.8% (active)
3,CCC(=O)Nc1cc2c(C)cc(=O)oc2cc1C,-1.6%
4,O=[N+]([O-])c1ccc(N=Nc2ncc[nH]2)cc1,74.2% (active)
5,Clc1ccccc1N1CCN(c2ncnc3nc[nH]c23)CC1,-13.5%
6,CN(C)C=NC(=O)c1cc(C(=O)c2ccc(Cl)cc2Cl)c[nH]1,59.7% (active)
7,COc1cc(/C=N/c2oc(-c3ccccc3)cc2C#N)ccc1O,-15.3%
8,Clc1ccc(C2Nc3ccccc3-n3cccc32)cc1 (centres undefined),-20.2%
9,CCOC(=O)N1CCN(C(=O)CSCC(=O)Nc2nc(-c3ccc(-c4ccccc4)cc3)cs2)CC1,58.2% (active)
10,O=C(CN1C(=O)CCSc2ccc(S(=O)(=O)N3CCCC3)cc21)Nc1ccccc1Cl,-4.7%
11,Cc1c(CCC(=O)O)c(=O)oc2c(C)c3occ(-c4ccc(Br)cc4)c3cc12,27.8%
12,CCOC(=O)c1c(CSc2ccc(C)cc2)oc2ccc(O)cc12,30%
13,CN1CCC(OC(=O)c2ccco2)CC1,-32.4%
14,O=C(NCCOc1ccc(Cl)cc1)c1ccc2ccccc2n1,-22.8%
15,O=C(N/N=C\c1ccc(Cl)s1)C1COc2ccccc2O1 (centres undefined),-4.2%
16,O=C1CSC(c2ccccc2F)N1CCN1CCCCC1 (centres undefined),-19%
17,CCOc1ccccc1NC(=O)CSc1ccccc1,-13.6%
18,Cc1cccc(Nc2nc(N)nc(CN3CCN(C)CC3)n2)c1,-6.7%
19,COC(=O)C(C(=O)OC)C(CC(=O)c1ccc(C)cc1)c1cc(OC)c(OC)c(OC)c1 (centres undefined),-3.3%
20,Cc1ccccc1NC(=O)CSc1ccc(-c2cccnc2)nn1,-33.1%
21,COc1ccc(-c2csc(NC(=O)CCS(=O)(=O)c3ccccc3)n2)c(OC)c1,-13.4%
22,Cc1ccc2nc(NC(=O)c3ccc(-c4nc5ccccc5s4)s3)sc2c1,-74.1%
23,Cc1cc(NCc2ccccc2)nc(-c2ccccc2O)n1,-41.6%
24,COc1ccc(CN(CC(=O)NCc2ccco2)C(=O)CCC(=O)Nc2ccccn2)cc1,-20.6%
25,Cc1cc(C)cc(N(C(C)C(=O)NCCC2=CCCCC2)S(C)(=O)=O)c1 (centres undefined),15%

row,Compound,inhibition
1,CCCOc1ccc(N2C(=O)CC(N(Cc3ccco3)C(=O)CC)C2=O)cc1 (centres undefined),-3.4%
2,O=C(CN1CC[C@@]2(O)CCCC[C@H]2[C@@H]1c1ccc(F)cc1)NCc1ccco1,-15%
3,Oc1csc(Cc2nc(-c3ccc4ccccc4c3)cs2)n1,4.6%
4,Cc1ccc(CNC(=O)c2ccccc2NS(=O)(=O)c2ccc(Cl)nc2)cc1,5.6%
5,COc1ccc(/C=C/c2cc(C(F)(F)F)[nH]c(=O)n2)cc1OC,44.3%
6,O=C(Nc1ccccn1)c1ccc2ccccc2c1O,-61.1%
7,Nc1nc(Nc2ccccc2)nc2ccccc12,-85.2%
8,Cc1cc(C(F)(F)F)c(C#N)c(SCC(=O)Nc2nc3ccccc3s2)n1,-5.2%
9,O=C(C1=NNCC1c1ccc(Cl)cc1)C1CO1 (centres undefined),88.4% (active)
10,Cc1cccc(-n2ncc3c(N4CCCC4)ncnc32)c1,-40.5%
11,Cc1cc(/C=N/n2c(COc3ccccc3C)nc3ccccc3c2=O)c(O)c([N+](=O)[O-])c1,15%
12,Oc1ccc(C[C@@H]2CNC(=S)N2CCCCC2CCCCC2)cc1,-30.3%
13,Cc1cccc2sc(N(CCCN(C)C)C(=O)c3ccc(S(=O)(=O)N4CCc5ccccc5C4)cc3)nc12,13%
14,Oc1cccc(Nc2ncnc3ccccc23)c1,56% (active)
15,O=S(=O)(c1ccccc1)N(Cc1ccccc1)c1ccccn1,-18.3%
16,O=C1c2ccccc2C(=O)c2c1ccc1c(=O)n(-c3ccccc3)[nH]c21,8.9%
17,CCOc1ccc(OCc2ccc(C(=O)N/N=C(\C)c3ccccn3)cc2)cc1,91.6% (active)
18,COc1cccc(OCc2cc(C(=O)N3CCC(c4ccncc4)CC3)no2)c1,26.7%
19,CCCCN(Cc1ccccc1)c1ncnc2nc[nH]c12,-41%
20,C=CCN(c1nc(C)c(Br)c(OC)n1)S(=O)(=O)c1ccc(C)cc1,-14%
21,COc1ccc(CCNC(=O)CCC(=O)N2CCOc3ccc(C)cc32)cc1OC,10.2%
22,CC1CN(Cc2nc3c(c(=O)[nH]c(=O)n3C)n2CCN2CCOCC2)CC(C)O1 (centres undefined),7.3%
23,CC1CCCC(NC(=O)c2ccc(CNc3c(N4CCCC4)c(=O)c3=O)cc2)C1C (centres undefined),-28.2%
24,COc1ccccc1C(=O)NC1CC2CCC(C1)N2Cc1ccccc1 (centres undefined),-9.7%
